High-throughput results: PubChem, several laboratories
CYP2C9 inhib: blockers of cytochrome P450 2C9 activity – biochemical, luminescence, ADME assay, primary screen; actives 20% (n = 96,000); AID 777, 2007; P11712; inhibition, % at 5 µM; CYP2C9 Supersomes, luciferin-H conversion;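 active = blocking of liver enzyme CYP2C9 beyond about 50% at 5 µM, limit read from the data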
Target sequence (P11712 whole entry, looked up): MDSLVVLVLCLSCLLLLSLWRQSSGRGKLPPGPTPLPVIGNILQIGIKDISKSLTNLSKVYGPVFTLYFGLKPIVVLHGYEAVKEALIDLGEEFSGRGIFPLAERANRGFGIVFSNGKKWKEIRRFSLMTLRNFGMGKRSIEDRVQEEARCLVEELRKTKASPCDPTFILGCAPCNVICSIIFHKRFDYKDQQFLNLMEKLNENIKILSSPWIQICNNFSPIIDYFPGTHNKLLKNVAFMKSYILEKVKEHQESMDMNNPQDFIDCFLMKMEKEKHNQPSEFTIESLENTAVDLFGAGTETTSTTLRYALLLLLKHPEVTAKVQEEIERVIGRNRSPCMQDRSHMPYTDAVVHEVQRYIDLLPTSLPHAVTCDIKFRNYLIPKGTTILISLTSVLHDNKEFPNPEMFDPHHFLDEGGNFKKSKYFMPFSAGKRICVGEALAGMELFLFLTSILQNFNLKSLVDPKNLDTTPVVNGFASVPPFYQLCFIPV
CYP2C19 act: human CYP2C19 activators, primary screen, biochemical, luminescence; Cytochrome P450 2C19 (Homo sapiens), P33261; recombinant CYP2C19, luciferin-H EGE luminescence; hits give high values; 0 = fully inhibited enzyme, 1 = untreated enzyme; activation factor at 5 µM; 96,000 tested, under 10 active;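 active = activation factor of at least 2 at 5 µM in the primary screen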
PostGolgi yeast: phenotypic screen on post-Golgi transport, primary screen. AID 739, 2007. actives 0.9% (n = 98,000). inhibition, % at 10 µM. post-Golgi transport phenotypic cell assay;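 also: yeast cells grown in 1536-well plates; yeast grown about 18 h at 30C before absorbance read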
CYP2C9 activ: human CYP2C9 activators, primary screen, biochemical, luminescence. recombinant CYP2C9, luciferin-H conversion; hits give high values; factor 1 = untreated enzyme, 0 = blocked. activation factor at 5 µM. actives 1.4% (n = 96,000);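 active = activation factor of 2 or more for CYP2C9 at a 5 µM dose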
CYP2C19 inh: blockers of cytochrome P450 2C19 activity – biochemical, luminescence, ADME assay, primary screen | CYP2C19 Supersomes, luciferin-H EGE luminescence, 30 min | inhibition, % at 5 µM | P33261 | actives 21% (n = 96,000);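 active = CYP2C19 inhibition above a set limit at 5 µM in the primary screen, cut at about 50% in these data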
PostGolgi ctrl: growth inhibition of yeast control strain, primary screen, counter-screen for post-Golgi transport modulator project. efflux-deficient yeast background strain, growth absorbance A615, 16 h. actives 5% (n = 98,000). AID 738, 2007. inhibition, % at 10 µM
A number is an active result; n = inactive; x = not tested or not shown. A selection: hits, their analogues and other compounds. The true share with any hit is near 32%. Rule as the data show it, unless noted: active = inhibition above about 30%; inactive = the rest.

SMILES	CYP2C9 inhib	CYP2C19 act	PostGolgi yeast	CYP2C9 activ	CYP2C19 inh	PostGolgi ctrl
COCCCNCC(=O)c1c(N)n(Cc2ccccc2)c(=O)n(C)c1=O	n	n	n	n	n	n
Cc1ccc(-c2nc3ncccn3c2Nc2ccc3c(c2)OCO3)o1	x	x	n	x	x	n
CCOC(=O)c1c(C)oc2cc(Br)c(O)c(Br)c12	67	n	n	n	n	52
COc1ccc2cnn(CCOc3ccccc3)c(=O)c2c1OC	n	n	n	n	n	n
CC(/C=N/NC(=O)c1cc(-c2ccncc2)nc2ccccc12)=C\c1ccco1	100	n	n	n	96	n
O=c1c(Cl)c(NCCCO)cnn1-c1nc2ccccc2[nH]1	n	n	n	n	n	n
CN(C)C(=O)c1cc(F)ccc1Sc1cc(Cl)ccc1Cl	n	n	n	n	97.9	n
CCCCC(=O)Nc1ccc(N2CCN(S(C)(=O)=O)CC2)cc1	n	n	n	n	n	n
Clc1ccc(-c2cnc(Oc3ccccc3)nc2)cc1	n	n	33.1	n	n	n
CCOC(=O)N1CCN(c2ccc(C(=O)c3cccc(F)c3)cc2)CC1	82.0	n	n	n	66.8	n
COc1ccc(S(=O)(=O)N(CC(=O)NCc2ccco2)c2ccccc2)cc1OC	n	n	n	n	91	n
Cc1ccc(SC(c2ccc(C)cc2)C(Cn2cncn2)C(=O)c2ccccc2)cc1 (configuration not stated)	n	n	n	n	n	n
CCOC(=O)CC(=O)CSc1nc2c(C)c(C)ccc2cc1C	54	n	n	n	61	n
Cc1cc(NCCN2CCCCC2)n2c(nc3ccccc32)c1C#N	n	n	n	n	n	n
Cc1ccc(-n2nc3c(c2NC(=O)c2ccc(S(=O)(=O)N4CCOCC4)cc2)CSC3)c(C)c1	67	n	n	n	n	n
Cc1ccc(Nc2nc3nonc3nc2N(C)C)cc1	n	n	n	n	n	n
Cn1nc(CC(=O)Nc2cccc3ncccc23)c2ccccc2c1=O	n	n	n	n	n	n
C=CCc1ccc(OCC(O)CN2CCCCC2)c(OC)c1 (configuration not stated)	n	n	n	n	n	n
CCOC(=O)c1[nH]c(C)c(C(=O)Nc2cc(Cl)ccc2C)c1C	n	n	n	2	n	n
O=C(NC1CCCCC1)c1ccc(COCC(F)(F)F)o1	n	n	n	n	n	n
O=C(Nc1nnc(-c2ccccc2Cl)o1)c1nc2ccccc2s1	n	n	n	n	69	n
O=C1C2ON(c3ccc(Cl)cc3)C(c3ccco3)C2C(=O)N1c1ccccc1 (configuration not stated)	57.9	n	n	n	93.1	n
CC(C)NC(=O)COC(=O)c1ccc(NS(=O)(=O)c2ccc3c(c2)OCCO3)cc1	97	n	n	n	76	n
Cc1csc(NC(=O)CSc2nc(C)cs2)n1	n	n	n	n	58	n
COc1ccc(C(=O)Cc2cc(OC)c(OC)cc2[N+](=O)[O-])c(OC)c1	n	n	n	n	n	n
SMILES	CYP2C9 inhib	CYP2C19 act	PostGolgi yeast	CYP2C9 activ	CYP2C19 inh	PostGolgi ctrl
COc1ccccc1OCCNC(=O)c1ccccc1C	n	n	n	n	n	n
O=C(CC(c1ccccc1)c1cc(Br)ccc1O)NCc1ccco1 (configuration not stated)	99	n	n	n	99	n
COc1ccc(C(=O)c2oc3ccccc3c2NC(C)=O)cc1	n	n	n	n	n	n
Oc1ccc(-c2cn3c(n2)SCC3)cc1O	n	n	n	n	n	n
Cc1nn(-c2ccc(Cl)cc2)c2[nH]c(=O)c(CNCc3ccc4c(c3)OCO4)cc12	55.6	n	n	n	64.6	n
COC(=O)NCC(c1cccnc1)N1CCN(c2ccccc2OC)CC1 (configuration not stated)	n	n	n	n	n	n
COc1ccccc1CN(CC(=O)NCC1CCCO1)C(=O)CNS(=O)(=O)c1ccc(C)cc1 (configuration not stated)	n	n	n	n	n	n
CCOC(=O)CC(=O)Nc1cc(Cl)ccc1O	n	n	n	n	n	n
N#CCCN(C(=O)CSc1ccc2c(c1)OCCO2)c1ccccc1	56	n	n	n	93	n
O=C(CSc1nnc2ccccn12)Nc1ncc(Cl)cc1Cl	n	n	n	n	n	n
CCOC(=O)c1c(C)c(C(=O)NCCCN2CCCC2=O)c(C)n1CC	n	n	n	n	n	n
O=C(NCc1cccs1)[C@@H]1CSC2c3ccccc3C(=O)N21 (some centres not stated)	72	n	n	n	75	n
CC(C)C1C(=O)NC(=S)N1S(=O)(=O)c1ccc(C(C)(C)C)cc1 (configuration not stated)	n	n	n	n	n	n
O=C(NC1CCCC1)C(c1ccccc1F)N(C(=O)c1ccco1)C1CCCC1 (configuration not stated)	51	n	n	n	n	n
O=C1CCCN1CN(C(=O)c1ccc2c(c1)OCO2)c1ccc(F)cc1	n	n	n	n	n	n
Cc1ccc(-c2noc(-c3cccs3)n2)cc1	n	n	n	n	n	n
CC(C)CC(=O)NC(=S)Nc1ccccc1C(=O)Nc1ccccc1	n	n	n	n	n	n
COC(=O)c1ccccc1NC(=O)c1sc(=S)n(C)c1N	n	n	n	n	n	36.0
C=CCSC1=C(C#N)C(c2ccccc2Cl)CC(=O)N1 (configuration not stated)	n	n	n	n	73.0	n
CC(=O)c1cc(F)c(N2CCOCC2)cc1C	n	n	n	n	n	n
O=C(Cn1cc2c(n1)CCCC2)N1CCc2ccccc21	n	n	n	n	n	38.1
CCCn1nnc(NC(=O)c2cc(Br)ccc2OC)n1	n	n	n	3.6	74	n
CC1CCN(C(=S)c2ccc3c(c2)OCO3)CC1	n	n	n	n	99.1	n
CC(C)C(OC(=O)c1ccco1)C(=O)NCc1cccs1 (configuration not stated)	n	n	n	n	69	n
CCn1c(COc2ccc(Cl)cc2)nnc1SCc1ccc(C#N)cc1	76	n	n	n	76	34
SMILES	CYP2C9 inhib	CYP2C19 act	PostGolgi yeast	CYP2C9 activ	CYP2C19 inh	PostGolgi ctrl
CCOC(=O)C1=C(C)n2c(s/c(=C/c3cccc([N+](=O)[O-])c3)c2=O)=NC1c1ccc(O)c(OC)c1 (configuration not stated)	67	n	61	n	55	39
CCOc1nc(N2CCCCC2)nc(-n2cc(-c3ccccc3)nn2)n1	n	n	n	n	n	n
CCc1ccc(NC(=O)CSc2nnc(CNC(=O)c3c(F)cccc3Cl)o2)cc1	52.5	n	n	n	n	n
Cc1cccc(NC(=O)C2CCCN2C(=O)Oc2ccccc2)c1 (configuration not stated)	57	n	n	n	88	n
CCOc1ccccc1N1CCN(C(=O)c2ccncc2)CC1	66.9	n	n	n	99.3	n
COc1ccc(-c2nc3ccccc3[nH]2)cc1	n	n	n	n	64.6	n
